Results taken from ChEMBL document CHEMBL1961873, “Compounds: GSK PKIS; Assays: Nanosyn kinase panel” (2012).

biological target: T1, Ephrin type-B receptor 2 (Homo sapiens) (UniProt P29323); conditions: at 0.1 µM
T1 sequence (whole entry): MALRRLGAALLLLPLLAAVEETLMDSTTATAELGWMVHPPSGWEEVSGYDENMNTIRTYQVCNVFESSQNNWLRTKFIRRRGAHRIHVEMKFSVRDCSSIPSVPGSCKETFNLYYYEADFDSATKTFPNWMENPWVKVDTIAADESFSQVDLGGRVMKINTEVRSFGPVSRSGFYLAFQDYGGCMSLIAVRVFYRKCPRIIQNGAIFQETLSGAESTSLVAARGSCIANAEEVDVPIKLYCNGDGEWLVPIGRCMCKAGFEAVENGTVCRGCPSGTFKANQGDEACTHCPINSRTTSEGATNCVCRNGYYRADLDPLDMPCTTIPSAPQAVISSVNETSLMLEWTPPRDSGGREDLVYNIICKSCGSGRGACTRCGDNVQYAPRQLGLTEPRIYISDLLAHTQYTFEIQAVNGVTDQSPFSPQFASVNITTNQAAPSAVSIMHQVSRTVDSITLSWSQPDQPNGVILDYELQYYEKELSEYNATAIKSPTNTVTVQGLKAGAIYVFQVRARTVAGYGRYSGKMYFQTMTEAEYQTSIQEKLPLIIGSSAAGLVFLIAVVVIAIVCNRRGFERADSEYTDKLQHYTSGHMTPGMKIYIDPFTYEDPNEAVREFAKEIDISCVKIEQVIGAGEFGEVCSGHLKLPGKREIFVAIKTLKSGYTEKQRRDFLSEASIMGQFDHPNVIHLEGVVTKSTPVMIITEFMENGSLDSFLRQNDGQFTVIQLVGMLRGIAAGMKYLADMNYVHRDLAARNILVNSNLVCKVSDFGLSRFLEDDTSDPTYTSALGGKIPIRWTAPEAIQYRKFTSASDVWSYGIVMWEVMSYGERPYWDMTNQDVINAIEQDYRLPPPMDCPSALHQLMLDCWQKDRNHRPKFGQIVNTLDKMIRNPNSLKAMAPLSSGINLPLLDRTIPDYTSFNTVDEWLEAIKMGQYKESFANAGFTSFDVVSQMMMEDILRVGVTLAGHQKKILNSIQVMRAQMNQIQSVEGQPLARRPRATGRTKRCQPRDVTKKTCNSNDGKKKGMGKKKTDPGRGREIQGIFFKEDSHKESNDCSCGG
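Also: reported as mean inhibition of EPHB2, from the GSK PKIS dataset.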

| SMILES | inhibition [%] |
| --- | --- |
| NC(=O)c1sc(-n2cnc3ccc(C(F)(F)F)cc32)cc1OCc1ccccc1Br | 5.67 |
| CCOc1ccc2c(-c3ccnc(Nc4cccc(C(F)(F)F)c4)n3)cnn2n1 | 7.74 |
| COc1ccc(-c2cc(-c3c[nH]nc3-c3ccccn3)ccn2)cc1 | 7.99 |
| CCn1c(-c2nonc2N)nc2ccccc21 | 6.72 |
| Cc1cccc(Nc2ncc(-c3ccccc3)o2)c1 | 0.55 |
| Nc1nc(-c2ccc(F)cc2)c(-c2ccc3ncccc3n2)s1 | 9.15 |
| COc1cc(N2CCN(C(C)C)CC2)ccc1Nc1nc(Nc2ccc(F)cc2C(N)=O)c2cc[nH]c2n1 | 4.59 |
| c1ccc(-c2nc3n(c2-c2ccc4c(c2)OCO4)CCC3)nc1 | 1.03 |
| Fc1ccc(-c2nn3ccccc3c2-c2ccncc2)cc1 | 5.2 |
| CN(C)CCOc1ccc(-c2nc(-c3ccncc3)c(-c3ccc4c(c3)CC/C4=N\O)[nH]2)cc1 | 5.22 |
| COC(=O)Nc1nc2ccc(Oc3ccc(NC(=O)Nc4cccc(Cl)c4)cc3)cc2[nH]1 | 36.9 |
| N#Cc1c(NC(=O)CN2CCOCC2)sc2c1CCCC2 | 8.79 |
| O=C(O[C@H]1CN[C@H](C#Cc2cc3ncnc(Nc4ccc(Cc5ccccc5)cc4)c3s2)C1)N1CCOCC1 | 7.69 |
| CC(C)(CO)CNC(=O)c1ccc2c(c1)/C(=N/Nc1ccc(S(N)(=O)=O)cc1)C(=O)N2 | -4.35 |
| CS(=O)(=O)CCNCc1coc(-c2ccc3ncnc(Nc4ccc(OCc5ccccc5)cc4)c3c2)c1 | 3.86 |
| CC(=O)Nc1cccc(C#Cc2cncnc2Nc2ccc(OCc3cccc(F)c3)c(Cl)c2)c1 | 6.52 |
| COc1cc2ncn(-c3cc(OCc4ccccc4C(F)(F)F)c(C(=O)N(C)C)s3)c2cc1OC | 0.66 |

| SMILES | inhibition [%] |
| --- | --- |
| NS(=O)(=O)c1ccc(Nc2ncc(-c3ccccc3)o2)cc1 | 5.54 |
| Nc1nc(-c2cccc(Cl)c2)c(-c2ccc3ncccc3n2)s1 | 6.05 |
| CCn1cc(-c2ccnc3[nH]ccc23)c(-c2cccc(NC(=O)Nc3ccc(OCc4ccccc4)cc3)c2)n1 | -2.33 |
| Fc1cccc(COc2ccc(Nc3ncnc4sc(-c5ccco5)cc34)cc2Cl)c1 | 9.21 |
| N#Cc1c(NC(=O)c2ccc(F)cc2)sc2c1CCCC2 | 2.69 |
| COc1cccc(-n2ncc3c(N/N=C/c4ccc(F)cc4)ncnc32)c1 | 5.53 |
| c1cc(-c2cnn3nc(N4CCOCC4)ccc23)nc(NC2CC2)n1 | 10.2 |
| CCn1c(-c2nonc2N)nc2c(C#CC(C)(C)O)nc(OC[C@H](N)c3ccccc3)cc21 | 0.04 |
| Nc1ncc(-c2cccc(S(N)(=O)=O)c2)c2scc(-c3ccc(F)c(Cl)c3)c12 | 67.8 |
| O=C(Nc1n[nH]c2cc(-c3ccc(F)cc3)ccc12)C1CC1 | 6.99 |
| CC(=O)NCc1cccc(C#Cc2cncnc2Nc2ccc(OCc3cccc(F)c3)c(Cl)c2)c1 | 0.63 |
| CNC(=O)c1cccc(C#Cc2cncnc2Nc2ccc(OCc3cccc(F)c3)c(Cl)c2)c1 | 3.54 |
| COc1cccc(-c2c[nH]c3c(N/N=C/c4ccncc4)ncnc23)c1 | 10.3 |
| [O-][S+]1CCN(Cc2ccc(-c3ccc4ncnc(Nc5ccc(OCc6cccc(F)c6)c(Cl)c5)c4c3)o2)CC1 | 9.52 |
| CCN(CC)S(=O)(=O)c1ccc(OC)c(Nc2ncc(-c3ccccc3)o2)c1 | 5.55 |
| CCCN(CCS(C)(=O)=O)Cc1ccc(-c2ccc3ncnc(Nc4ccc(OCc5cccc(F)c5)c(Cl)c4)c3c2)o1 | 4.71 |
| COc1cc2c(cc1Nc1nc(Nc3ccsc3C(N)=O)c3cc[nH]c3n1)N(C(=O)CN(C)C)CCC2(C)C | 6.01 |
